Bioassay records deposited in PubChem by several laboratories.
PfHsp40 yeast: rescue of yeast from PfHsp40 toxicity, primary screen, S. cerevisiae, ATP luminescence. S. cerevisiae expressing PfHsp40, growth rescue. growth rescue, % at 12.5 µM. 340,000 tested, 0.68% active; in the data active = growth rescue above about 28%, passing the limit was not always enough; inconclusive = no clear call, values can overlap the other calls;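 also: yeast W303a lacking pdr1 and pdr3 grown in galactose medium; growth measured after three days at 30 °C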
MazF activator: activators of E. coli MazEF toxin-antitoxin RNase, primary screen, biochemical, fluorescence, uHTS. 350,000 tested, 0.32% active. FAM/BHQ RNA-DNA oligo cleavage fluorescence, 5 h. Endoribonuclease toxin MazF (Escherichia coli (strain K12)), P0AE70. AID 504720, 2011. activation, % at 20 µM; in the data active = activation above about 50%
Target sequence (P0AE70 whole entry, looked up): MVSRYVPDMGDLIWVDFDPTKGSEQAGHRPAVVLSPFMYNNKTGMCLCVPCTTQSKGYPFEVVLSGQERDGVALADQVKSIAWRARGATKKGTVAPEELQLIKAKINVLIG
ugtP null kill: growth inhibition of ugtP-null S. aureus, primary screen, RN4220 ugtP deletion, OD600; AID 1259309, 2017; 16 h; 330,000 tested, 0.54% active; growth inhibition, % (no concentration beside the values); in the data active = growth inhibition above about 68%;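 also: plate controls were untreated wells for no effect and antibiotic for full effect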
RN4220 kill: growth inhibition of S. aureus RN4220, primary screen, OD600 | 16 h | inhibition, % (no concentration beside the values) | 330,000 tested, 0.33% active | AID 1259311, 2017; in the data active = inhibition above about 85%;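 also: plate controls were untreated cells for no effect and reference antibiotic for full effect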
Mtb hypoxia inh: PubChem AID 1159583; M. tuberculosis hypoxia-regulated fluorescent reporter, fluorescence; fluorescence inhibition, % (concentration not given with the values); 300,000 tested, 0.1% active; in the data active = fluorescence inhibition mostly above about 23%, no sharp cut-off; inactive = mostly below about 17%
TcdB GH inh: TcdB glycohydrolase inhibitors, primary screen, biochemical, single point, plate reader; AID 652162, 2013; TcdB glycohydrolase enzymatic assay; inhibition, % at 9.99 µM; Toxin B (Clostridioides difficile), P18177; 350,000 tested, 0.24% active; in the data active = inhibition above about 10%
The depositor's hits bear a star; ? = inconclusive; . = not tested or not shown; + = active, no number; ! = repeats disagree. Rows were chosen to be rich in hits. Some 1.3% of all compounds tested hit in one or more screens of this group.

SMILES	PfHsp40 yeast	MazF activator	ugtP null kill	RN4220 kill	Mtb hypoxia inh	TcdB GH inh
CC(=O)N(C)C[C@@H]1Oc2ncc(C#CCC3CCCC3)cc2C(=O)N([C@H](C)CO)C[C@H]1C	.	.	.	.	.	-0.2
O=C(NC(=S)Nc1ccc(N2CCOCC2)cc1)c1cccc(Cl)c1Cl	-2.8	12.0	0.4	6.7	6.0	-0.1
O=C(CNc1cccc2ccccc12)NN=Cc1ccc([N+](=O)[O-])o1	.	.	100.2*	99.4*	-5.5	.
Cc1ccc(-c2csc(NCCn3c(-c4ccncc4)nc4cc(C(F)(F)F)ccc43)n2)cc1	0.1	-7.0	64.1	93.7*	7.0	3.0
COc1ccccc1-c1nnc(SCc2nc3ccccc3s2)n1C	0.1	0.5	0.2	4.6	1.3	0.6
O=C(c1cccs1)c1coc2ccc(O)cc12	47.8*	5.3	0.3	9.4	15.8	.
COc1ccc(Nc2nc3cc(C)ccc3cc2C#N)cc1	-2.2	32.3	-10.2	8.0	-2.9	1.5
COc1cccc(C=NNc2ncc(C(F)(F)F)cc2Cl)c1O	.	.	99.0*	100.2*	.	.
COC(=O)c1c(NC(=O)/C=C/c2ccco2)sc2c1CCC2	0.2	56.6*	4.6	1.9	4.3	0.4
COc1cccc(CNC(=O)C2CCCN(S(=O)(=O)c3cccc4nonc34)C2)c1 (configuration not stated)	38.1*	-1.5	-2.4	1.6	3.0	.
COc1ccc(CN2C[C@H](O)COC[C@H]3O[C@@H](CC(=O)N4CCc5ccccc5C4)CC[C@@H]32)cc1	.	.	.	.	.	-0.5
CC(=O)Nc1c(Br)cc2c(c1Br)C(=O)c1ccccc1-2	-1.6	6.1	.	.	.	0.6
CSC1=N/C(=C\c2cccnc2)C(=O)N1c1ccccc1	-2.2	1.8	6.3	6.3	6.6	-0.3
Cc1ccc(C(O)(C(=O)NNc2ccc3ccccc3n2)c2ccc(C)cc2)cc1	74.6*!	5.8	5.1	-1.2	1.5	.
CCn1cc(C(=O)O)c(=O)c2cnc(N3CCN(C(=S)NC(=O)c4ccc(OC)cc4)CC3)nc21	-2.2	3.3	85.6*	46.4	14.3	-7.5
c1ccc(Oc2nc3ccccc3n3cccc23)cc1	0.2	5.0	67.5	-3.1	-9.6	.
COc1ccc(-c2nnc(SCc3nc4ccccc4s3)n2C(C)C)cc1	1.3	-2.9	-8.8	-17.2	44.7*	.
NC(N)=NC(=O)c1nc(Cl)c(N2CCCCCC2)nc1N	-2.2	30.4	.	.	.	1.3
Oc1c(C(Nc2nccs2)c2ccc(C(F)(F)F)cc2)ccc2cccnc12 (configuration not stated)	84.1*	-6.2	2.2	23.1	3.1	-1.6
S=c1[nH]nc(-c2cc(-c3ccccc3)n[nH]2)n1N=Cc1cccs1	.	.	-5.8	8.1	3.2	.
Cc1ccc(S(=O)(=O)N(C)S(=O)(=O)c2ccc(C)cc2)cc1	6.7	-5.1	7.7	2.8	15.8	0.4
Cc1ccc(Cl)cc1NC(=O)CSc1sc2c(O)cc(=O)[nH]c2c1C#N	47.1*	7.7	6.9	3.0	6.5	1.4
C[C@]12C(=O)N(c3ccccc3)C(=O)N1[C@@H]1c3ccccc3OC[C@@H]1[C@H]2c1ccccc1	0.4	9.7	8.7	20.5	-4.0	0.1
COCC(=O)Nc1ccc2c(c1)[C@H]1C[C@H](CC(=O)NCc3ccccc3F)O[C@@H](CO)[C@H]1O2	.	.	.	.	.	0.0
CN(C)c1ccc2c(c1)[C@@H]1C[C@@H](CC(=O)NCc3cc(F)ccc3F)O[C@@H](CO)[C@@H]1O2	.	.	.	.	.	-43.5
SMILES	PfHsp40 yeast	MazF activator	ugtP null kill	RN4220 kill	Mtb hypoxia inh	TcdB GH inh
Cc1ccc(NC(=S)NN=C2CCCCc3ccccc32)cc1	.	.	+	94.5	15.2	.
COc1ccccc1-c1cnc2c(c1)C(=O)N([C@@H](C)CO)C[C@@H](C)[C@@H](CN(C)CC1CCOCC1)O2	.	.	.	.	.	-3.8
COc1ccc(C2=NOC(CNC(N)=S)C2)cc1 (configuration not stated)	-0.1	8.9	83.3*	72.8	.	0.9
CC[n+]1c(/C=C/N(C)c2ccccc2)n(-c2ccccc2)c2ccc(-c3nc4ccccc4s3)cc21	?	67.8*	100.8*	99.8*	.	.
c1cc(SC2CCCCC2)cc(-c2nc3cnccn3c2NC2CCCCC2)c1	0.3	-48.2	.	.	.	0.6
CCOC(=O)[C@@H]1[C@H]2COc3ccc(Br)cc3[C@@H]2N2C(=O)N(c3cccc(F)c3)C(=O)[C@]12C	-0.5	-5.9	.	.	.	10.7*
O=C1OCC2CCCN2C(=O)C(CC(=O)N(CCO)Cc2ccccc2)CC=CCCC1Cc1ccc(F)cc1 (configuration not stated)	.	.	4.3	3.1	2.7	.
Cc1nn(C)c(C)c1NC(=O)Nc1ccc(Cl)c(Cl)c1	-2.2	2.1	89.1	+	6.3	1.4
Brc1ccccc1C=NN1CCCCC1	.	.	13.5	13.1	3.9	.
O=C(CSc1ccc(Cl)cc1)N1CCN(c2c(Cl)cccc2[N+](=O)[O-])CC1	66.2*	7.1	33.2	-12.5	7.5	.
O=C(NN=Cc1ccccn1)c1cccnc1	.	.	4.9	3.8	-10.8	.
COc1ccc(N=N/C(=C\O)C(=O)c2cccs2)cc1	477.7*	-18.4	17.6	4.6	6.7	-0.6
CC1=Nc2ccccc2C1=Cc1sc(Nc2ccc(C)cc2)nc1O	.	.	-27.6	0.6	4.2	.
O=C(ON=C1CCS(=O)(=O)c2sccc21)C1CC1	.	.	2.0	3.4	18.3	.
CO[C@H]1/C=C/O[C@@]2(C)Oc3c(C)c(O)c4c(O)c(c(C=NN5CCN(C)CC5)c(O)c4c3C2=O)NC(=O)/C(C)=C\C=C\[C@H](C)[C@H](O)[C@@H](C)[C@@H](O)[C@@H](C)[C@H](OC(C)=O)[C@@H]1C	-0.7	-4.2	.	.	.	-15.9
C=C1CCN(Cc2ccccc2)S(=O)(=O)c2ccccc21	3.5	1.8	-0.1	5.4	11.8	11.0*
Cc1ccc(N2CC(C(=O)N3CCC(C(=O)Nc4ccc(Br)cc4)CC3)CC2=O)cc1 (configuration not stated)	0.9	2.8	2.4	-1.1	-0.5	0.5
CCNC(=O)CC1SC(=NN=C(C)c2ccccc2)NC1=O (configuration not stated)	.	.	-4.4	2.9	7.4	.
COc1ccc(C(=O)CC(=O)c2ccccc2O)cc1	-0.6	11.5	2.8	-6.5	7.0	1.9
CCCCC(CC)COC1(c2ccccc2)OC(=O)c2ccccc21 (configuration not stated)	0.9	-2.7	85.9*	-4.3	5.9	.
CCOC(=O)CSc1nnc(CSc2nc(C)cc(C)n2)n1Cc1ccco1	-0.8	74.0*	-2.5	5.1	4.0	.
CC1CN(C(C)CO)C(=O)c2cccc(N(C)C)c2OC1CN(C)C(=O)NC1CCCCC1 (configuration not stated)	.	.	2.3	2.7	5.8	.
FC(F)(F)Oc1ccc(NC(=S)Nc2ccc(OC(F)(F)F)cc2)cc1	145.2*	-1.3	91.9*	98.5*	13.4	-0.1
C[C@H]1CN([C@@H](C)CO)C(=O)Cc2cc(NS(C)(=O)=O)ccc2O[C@H]1CN(C)C(=O)Nc1cccc2ccccc12	.	.	.	.	.	-0.1
